Source: PubChem
In the library only some 19% were active in any assay of this set; here they are far more common.
HT1080NT lethal: kills 2HG-producing HT-1080-NT fibrosarcoma cells; HT-1080-NT fibrosarcoma viability, CellTiter-Glo ATP luminescence, 48 h; Potency, µM (titrated, usually from 46.1 µM), inactives show top-dose activity, negative = less viability, hits mostly cytotoxic; 360,000 tested, 1.6% active;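 note: NT is the 2HG producing partner of a matched IDH1 knockdown line; potency is the fitted concentration of half-maximal effect; 0% = DMSO-treated cells and -100% = media-only wells without cells; nearly all actives have a fitted effect of over 55% in size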
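Luminescent CellTiter-Glo readout after 48 hours of compound exposure at 37 degrees C defined viability of HT-1080-NT cells. Activity was normalized to DMSO wells and cell-free media wells; concentration-response curves were fitted and assigned curve classes.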
IL1B secr inh: blocks inflammasome-driven IL-1 beta release | THP-1 LPS/ATP IL-1B secretion, AlphaLISA, 16 h; hits give low values | activity change, % at 57.5 µM | AID 743279 | 360,000 tested, 4.7% active; in the data active = activity change below about -50%; inconclusive = mostly about -30% to -49%
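THP-1 cells pretreated 1 hr with compounds (up to 57.5 uM final), then stimulated with LPS (250 ng/mL final) plus ATP (1.25 mM final); secreted IL-1B measured by AlphaLISA after 16 hr, decreased signal indicating inhibition.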
DT40 TDP1 no CPT: qHTS for Inhibitors of human tyrosyl-DNA phosphodiesterase 1 (TDP1): qHTS in cells in absence of CPT; DT40 Tdp1-/- hTDP1 cells, no CPT, ATP luminescence, 48 h; Potency, µM (doses to about 46.2 µM), for inactives: at the highest dose activity change, negative = growth inhibition, actives largely listed as inhibitors; 420,000 tested, 15% active; note: potency is the fitted concentration of half-maximal effect; nearly all actives have a fitted effect of over 55% in size
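DT40 Tdp1-/-;hTDP1 cells, no CPT (DMSO vehicle only), 400 cells/well; compounds pin-transferred; ≥48 hr, 37 °C; CellTiter-Glo 30 min RT dark, luminescence read.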
DT40 TDP1 CPT: growth inhibition of DT40 Tdp1-/-;hTDP1 cells with camptothecin (screen for TDP1 inhibitors). chicken DT40 Tdp1-/-;hTDP1 cells + 20 nM CPT, ATP luminescence, 48 h. Potency, µM (doses to about 46.2 µM), for inactives: at the highest dose activity change, negative = growth inhibition, actives largely listed as inhibitors. 420,000 tested, 12% active; note: potency is the fitted concentration of half-maximal effect; nearly all actives have a fitted effect of over 55% in size
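Cell growth measured by CellTiter-Glo luminescence after a minimum 48 h, 37 C compound exposure with 20 nM CPT in Tdp1-knockout DT40 cells stably expressing hTDP1, seeded 400/well; qHTS titration format.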
HT1080 IDH1KD tx: kills HT-1080 cells with IDH1 knockdown; HT-1080 IDH1 knockdown viability, ATP luminescence, 48 h; Potency, µM (top dose mostly 46.1 µM), without a hit: at the highest dose activity, negative = toxicity, most hits filed as cytotoxic; 360,000 tested, 2% active;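 note: potency is the fitted concentration of half-maximal effect; 0% = DMSO wells and -100% = cell-free medium wells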
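Cytotoxicity counter-line: IDH1KD HT-1080, 48 h, CellTiter-Glo. Curves classed by r2, magnitude and activity.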
Numbers without * were called inactive; i = inactive; ? = inconclusive; . = not tested or not shown; [ ] = remark or other dose. Unless noted, calls come from the whole dose curve; as a rule, active = well fitted curve in the direction sought with a large enough effect; inconclusive = small, poorly fitted or top-dose-only effect, or another doubt; inactive = no such curve, though single readings can be large; an effect the other way counts as inactive or inconclusive. Unless noted, % is set by controls: 0 for no effect and ±100 for the full control effect.

SMILES | HT1080NT lethal | IL1B secr inh | DT40 TDP1 no CPT | DT40 TDP1 CPT | HT1080 IDH1KD tx
Cc1nc2ccc(NS(=O)(=O)c3ccc(C)c(C)c3)cc2s1 | -18% | 1 | 10µM* | 15µM* | ?
O=C(Nc1nnc(-c2ccccc2)o1)C1CCCCC1 | -9% | 17 | ? | ? | -10%
O=C(CN1C(=O)NC2(CCCC2)C1=O)NCc1ccccc1 | -2% | 12 | 13% | -1% | 1%
CC1=C(C(=O)N(C(C)C)C(C)C)CC(CC(=O)NCCN2CCOCC2)C(=O)N1Cc1ccccc1 (configuration not stated) | 13% | 30 | 4% | 11% | 9%
NNC(=O)c1nc[nH]c1C(=O)Nc1ccccc1 | 11% | 0 | 0% | -23% | 6%
Cc1cc(C)cc(NC(=O)Cc2csc(COc3cccc(C)c3)n2)c1 | . | . | -20% | -20% | .
CC(NC(=O)c1cc(F)c(F)c(F)c1F)c1ccc(-n2ccnc2)cc1 (configuration not stated) | -12% | ? | ? | 23µM* | -6%
C=C(c1nc2ccccc2s1)C1Cc2cccc3c2N(CCC3)C1 (configuration not stated) | . | . | 0.089µM* | 0.089µM* | .
CC(C)CC(=O)Nc1nnc(S(=O)(=O)N2c3ccccc3CC2C)s1 (configuration not stated) | -21% | 23 | 1% | 3% | -11%
C=C1CC[C@@]23CC[C@]4(C)[C@@](OC2=O)([C@@H]3C1)[C@H]1O[C@H]1C1[C@@]2(C)CC[C@H](O)C(C)(C)C2CC[C@]14C (some centres not stated) | 18% | 41 | ? | -22% | 0%
CC(=O)Oc1cccc(C2=CC(=O)CC(C)(C)C2=O)c1 | 10% | -1 | -16% | -5% | 9%
COc1ccc(OCc2nnc(SCC(=O)NNC(=O)c3ccc(C)cc3)n2C)cc1 | 8% | 18 | 0% | -10% | -1%
CCc1ccc(NC(=O)C2CCCN2S(=O)(=O)c2ccc3c(c2)C(C)(C)C(=O)N3C)cc1 (configuration not stated) | -2% | 52 | -30% | ? | 1%
Cc1ccc(-c2nc(-c3ccccn3)no2)cc1[N+](=O)[O-] | -2% | 3 | 23µM* | ? | -1%
O=C(Nc1nc(-c2ccccc2)cs1)NC1CCCCC1 | -20% | -9 | -29% | -30% | -15%
CC1NC(=O)NC1CCCCCC(=O)Nc1ccc(F)cc1 (configuration not stated) | 13% | -97* | -1% | -20% | 12%
CCOC(=O)c1cnc(-n2nc(C)cc2C)nc1Nc1ccc(O)cc1 | 15% | 0 | 2.9µM* | 2.3µM* | 9%
CCOc1ccc(S(=O)(=O)N(CC(=O)NC2CCCC2)c2ccc(F)cc2)cc1 | -2% | 4 | -27% | ? | -2%
CCc1nc2nc(C)cc(C)n2c1Nc1ccc(OC)cc1 | 2% | 44 | 18µM* | ? | 1%
O=C(Cc1ccc(F)cc1)Nc1ccc2[nH]ncc2c1 | 20% | -4 | ? | 3% | 5%
COc1ccc(Nc2nnc(-c3ccc(N4CCOCC4)c([N+](=O)[O-])c3)c3ccccc23)cc1 | 7% | 19 | 23µM* | 23µM* | 13%
Cc1ccc(C)c(NC(=O)Cn2c(=O)n(Cc3cccs3)c(=O)c3cccnc32)c1 | . | . | 13µM* | 18µM* | .
CCCCCN(C(=O)CCC(=O)OCc1ccc(C(C)(C)C)cc1)c1c(N)n(CCCC)c(=O)[nH]c1=O | -27% | i | ? | ? | ?
CC(=O)c1ccc(S(=O)(=O)N(Cc2cc3cc4c(cc3[nH]c2=O)OCCO4)CC2CCCO2)cc1 (configuration not stated) | 0% | -11 | 11µM* | -29% | 13%
Cc1ccc(C)c(CN2CCC(n3nccc3NC(=O)CCCc3ccccc3)CC2)c1 | -16% | ? | ? | ? | -17%
SMILES | HT1080NT lethal | IL1B secr inh | DT40 TDP1 no CPT | DT40 TDP1 CPT | HT1080 IDH1KD tx
COc1ccc(NS(=O)(=O)c2cc(C(=O)NNC(=O)c3ccncc3)ccc2OC)c(OC)c1 | 20% | 14 | -5% | -9% | 24%
CCOC(=O)N(C)C[C@H]1OCc2cnnn2CCCC(=O)N([C@@H](C)CO)C[C@@H]1C | 11% | 33 | 5% | 3% | 8%
CCOC(=O)N1CCc2c(sc3nc(SC(C)C)n(N)c(=O)c23)C1 | -9% | -23 | 23µM* | 9.2µM* | -17%
CN=c1scc(-c2ccccc2F)n1/N=C/c1ccc[nH]1 | ? | ? | ? | -11% | ?
COC(=O)c1c(NC(=O)/C=C/C(=O)O)sc(C)c1-c1ccc(C)c(C)c1 | ? | -95* | ? | ? | ?
O=C(CC1SC(=O)N(c2ccccc2)C1=O)Nc1ccccc1 (configuration not stated) | 0% | 18 | -25% | 16µM* | ?
CCN1C(=O)C(CC(=O)Nc2ccc(OC)cc2)N(Cc2ccc(OC)c(OC)c2)C1=S (configuration not stated) | -5% | -12 | ? | -13% | -6%
Fc1ccc(CN2C3=NCCN3c3ccccc32)cc1 | 1% | -7 | ? | -14% | -15%
COCCNc1nc(NCc2ccc(C)cc2C)c2sccc2n1 | -11% | 2 | 15µM* | 15µM* | -29%
COc1ccc(OC)c(CNC(=O)c2ccc3nc(C(C)C)oc3c2)c1 | . | . | 23µM* | ? | .
O=C(c1ccco1)N1CCN(Cc2nc3ccc([N+](=O)[O-])cc3c(=O)n2-c2ccccc2F)CC1 | -12% | 70 | 8.2µM* | ? | -14%
CC1=CC(C)C2COC(c3ccc[n+](C)c3)C1C2C (configuration not stated) | 4% | 0 | 8.2µM* | 8.2µM* | -13%
CCOC(=O)c1cccc(NC(=O)c2ccco2)c1 | 4% | -12 | -8% | -23% | 10%
C1=C(CCNc2nnnn2-c2ccccc2)CCCC1 | -19% | 47 | ? | 18µM* | -23%
O=C(Cc1ccccc1)NNc1ccc2ccccc2c1 | ? | 17 | -30% | -9% | 3.7µM*
O=C(NCc1ccccn1)c1cc(-c2ccccc2Cl)nc2ccccc12 | 5% | 8 | -14% | -6% | 9%
CCn1c(SCC(=O)Nc2cccc(NC(=O)c3ccco3)c2)nnc1-c1cccs1 | -2% | -13 | 16µM* | ? | -4%
COc1ccc(C(c2c(C)[nH]n(C(N)=S)c2=O)C(C#N)C#N)cc1 (configuration not stated) | 21% | -28 | ? | 23µM* | 8%
O=C(Nc1ccccc1)Nc1cccc(Cl)c1Cl | ? | -19 | ? | ? | ?
O=C1NC(=O)C2(CCCC2C(=O)O)N1 (configuration not stated) | 7% | 19 | 0% | 1% | 4%
CC(C)C(c1nnnn1Cc1ccc2c(c1)OCO2)N1CCN(C)CC1 (configuration not stated) | 16% | 0 | -9% | -1% | 12%
